gsp antagonist – antagonists of gsp mutant (McCune-Albright syndrome); 0.4% of 340,000 active; Potency, µM (titrated, usually from 76.9 µM), usual class: inhibitors; gsp-mutant cells, cAMP HTRF, 30 min; calls by dose curve; cell line not stated here;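 also: intracellular cAMP measured with PDE inhibitor Ro 20-1724 present during compound exposure; nearly all actives have a fitted effect of over 65% in size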
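HTRF cAMP read-out (cAMP-d2 plus anti-cAMP antibody-K in lysis buffer, 30 min RT). Before lysis, cells are exposed to compounds with […] for 30 min at 37C in DPBS containing Ca/Mg, BSA and Tween 20.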
RXFP1 antagonist – blocks the human relaxin receptor RXFP1 | AID 1259400 | activity change, negative = inhibition, % at 57.5 µM | Q9HBX9 | HEK293-RXFP1, relaxin-stimulated cAMP HTRF, 30 min; stronger effect = lower value | 0.59% of 350,000 active;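 active = activity change of -60% or lower, but not beyond a set lower limit; inconclusive = change between -60% and -40%, or beyond the set limit; inactive = change above -40%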
gsp ag – activates gsp, the McCune-Albright syndrome mutation; gsp mutant cells, cAMP HTRF, 30 min; Potency, µM (titrated, usually from 76.9 µM), most hits filed as activators; 0.13% of 340,000 active; AID 624287; active = well fitted activation curve with a large enough effect; inconclusive = small, poorly fitted or top-dose-only effect, or another doubt; inactive = no such curve, though single readings can be large or run the other way; cell line not stated here;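 also: phosphodiesterase inhibitor Ro 20-1724 added with compounds to block cAMP breakdown; nearly all actives have a fitted effect of over 60% in size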
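Cells stably selected in G418 were plated at 2000/well, grown 16-24 hr, then given compounds in DMSO with the PDE inhibitor […] (300 uM solution added) for 30 min at 37C; cAMP was read by HTRF.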
RXFP1 agonist – RXFP1 (human) receptor agonism; Q9HBX9; HEK293T-RXFP1 cAMP TR-FRET, 30 min; response scale: percent of porcine relaxin response, buffer zero; Potency, µM (top dose mostly 57.5 µM), hits mostly activators; 0.3% of 370,000 active; AID 2676; active = well fitted activation curve with a large enough effect; inconclusive = small, poorly fitted or top-dose-only effect; also: nearly all actives have a fitted effect of over 60% in size
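Agonist response is measured as cAMP accumulation in an RXFP1-transfected HEK293T line under PDE4 inhibition. Values are scaled between buffer-only and 29 nM porcine relaxin, and EC50s come from standard Hill equation fits.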
A number is an active result; n = inactive; u = inconclusive; x = no result given; ! = not confirmed by another sample; [ ] = another dose, or the depositor's remark. Sampled rows, rich in hits. Any-hit rate of the full collection: about 0.9%.

SMILES	gsp antagonist	RXFP1 antagonist	gsp ag	RXFP1 agonist
CCN(C(=O)CCN1C(=O)/C(=C/c2ccccc2)SC1=S)C1CCS(=O)(=O)C1 (centres undefined)	28µM	n	u	n
Cc1ccc(CNC(=O)CCc2nnc3ccc(N4CCC5(CC4)OCCO5)nn23)cc1	n	n	u	18µM
COc1ccc(C(=O)N2c3nc(-c4ccco4)nn3C3(CCCCC3)[C@@H]3CCCC[C@@H]32)cc1OC	x	n	x	n
CO[C@@H]1[C@@H](OC)[C@H](C)[C@@](O)(CC(=O)O)O[C@H]1[C@H](C)[C@H]1O[C@@]2(CC[C@@](C)([C@H]3CC[C@@](C)([C@@H]4O[C@@H]([C@H]5O[C@](C)(O)[C@H](C)C[C@@H]5C)C[C@@H]4OC4C[C@H](OC)[C@@H](OC)[C@H](C)O4)O3)O2)C[C@H](O)[C@H]1C (some centres undefined)	x	-66	x	x
Cc1ccccc1S(=O)(=O)Cc1ccc(C(=O)N(C)C2CCCCC2)o1	50µM	n	u	n
CCOC(=O)CNC(=S)N(Cc1ccco1)Cc1ccccc1Cl	40µM	n	n	n
Cc1ccc(Nc2nc3nonc3[nH]c2=O)cc1Cl	28µM	n	n	n
Cc1nn(C)c(C)c1N1C(=O)c2cccc3c(N)ccc(c23)C1=O	n	n	u	n
COCCNC(=O)c1cnn2c(C(F)(F)F)cc(-c3ccc(C)cc3)nc12	35µM	n	n	n
Cc1cc(NC(=S)N(Cc2cccc(Br)c2)CC2CCC(C(=O)O)CC2)ccc1Cl (centres undefined)	28µM	n	n	n
Cn1cc(CNC(=O)c2cc(-c3ccccc3)nc3ccc(Br)cc23)cn1	n	n	n[15.4 µM]	u
Cc1nc(-n2nc(C)c(Cc3ccccc3Cl)c2C)sc1C(=O)Nc1ccccc1F	x	n	x	n
CC1C/C(=C/c2ccccn2)C(=O)/C(=C/c2ccccn2)C1 (centres undefined)	n	-75	n[15.4 µM]	n
Cc1c(C)c2c(cc(C)c3c(-c4ccc(Br)cc4)coc32)oc1=O	x	n	x	n
Cc1ccc(CC(=O)N(Cc2nc(-c3ccc(C)cc3)no2)C(C)C)cc1	x	x	x	n
CC1C(c2ccc3c(c2)OCO3)c2cc3c(cc2OC1N1CCOCC1)OCO3 (centres undefined)	n	-73	n	x
COC(=O)c1cc(-c2ccc3c(c2)OCO3)nc2ccccc12	u	n	n	n
Nc1ccc(-c2cc3ccccc3oc2=O)cc1	n	n	n[15.4 µM]	n
S=c1[nH]nc(-c2ccccc2)c2ccccc12	n	-84	u	n
Clc1ccccc1OCCN1CCC(Cc2ccccc2)CC1	n	n	n	n
CN(C)C(=O)NC1c2ccccc2-c2ccccc21	n	n	u	n
CN(C)S(=O)(=O)c1ccc(Cl)c(C(=O)OCC(=O)NC(=O)NC2CCCC2)c1	1µM	n	n	n
Oc1ccc(COC2CCN(Cc3ccccc3)C2)c2cccnc12 (centres undefined)	x	x	x	n
Cc1[nH]n(-c2ccccc2)c(=O)c1/C=C1\C=NN=C1c1ccccc1	u	-110	n[15.4 µM]	n
Cc1nc(-c2ccc(S(=O)(=O)Nc3ccc(Cl)c(C(F)(F)F)c3)cc2)co1	x	x	x	n
SMILES	gsp antagonist	RXFP1 antagonist	gsp ag	RXFP1 agonist
COc1cc2cc(CN(CCCN3CCOCC3)Cc3nnnn3Cc3ccccc3)c(=O)[nH]c2cc1OC	8.9µM	n	n[15.4 µM]	n
COc1ccc(C)cc1NS(=O)(=O)c1cc(Br)cc2c1N(C(C)=O)C(C)C2 (centres undefined)	x	x	x	n
CCc1nnc(NC(=O)c2nc(S(=O)(=O)Cc3cccc(C)c3)ncc2Cl)s1	16µM	n	n[15.4 µM]	n
Cc1cccc(N2CCN(C(=O)C3CCN(C(=O)c4cc5sccc5n4C)CC3)CC2C)c1 (centres undefined)	x	-65	x	n
CC(C)OC(=O)C(C(=O)C(F)(F)F)c1cc(NS(=O)(=O)c2ccc3ccccc3c2)c2ccccc2c1O (centres undefined)	n	-85	n	n
Cc1ccc(-c2cc(C(F)(F)F)n3ncc(C(=O)O)c3n2)cc1	n	n	n	n
N=c1c2c(-c3ccccc3)c(-c3ccccc3)n(Cc3ccco3)c2ncn1Cc1ccco1	n	-102	n	n
CC(C)N(Cc1ccccc1)C(=O)c1cc2ccc3cccnc3c2[nH]1	x	-101	x	n
Cc1ccc(NC(=O)COc2cccc(-n3cnnn3)c2)cc1S(=O)(=O)N1CCOCC1	n	n	n	n
NC(=O)c1ccc(N2CCN(c3ccc(O)cc3)CC2)c([N+](=O)[O-])c1	n	u	n[15.4 µM]	n
CCOCCOC(=O)/C=C/c1ccc(OC)cc1	x	n	x	x
CCOc1ccccc1NC(=O)C(C)Sc1cc(-c2ccccc2)nc(C)n1 (centres undefined)	x	n	x	n
Cc1nnc(SCc2ccccc2Cl)c2cc3sccc3n12	x	n	x	u
CN1CCN(CC(=O)c2cc(C(C)(C)C)c(O)c(C(C)(C)C)c2)CC1	n	-85	n[15.4 µM]	n
Cc1cccc(C(=O)Nc2nnc(S(=O)(=O)N(C)Cc3ccco3)s2)c1	n	n	n	14µM!
CCOc1cc(CNC(=O)c2cc(-c3ccccc3)n[nH]2)cc(OCC)c1OCC	x	n	x	n
